As usually defined, the AC50 is the concentration at which the activity in the assay is half-maximal.

The structures appear in SMILES notation. “And” between values parts separate entries of the source, which are not always exact repeats. Identical values can stand only once. Hit rate of the full screen: of about 16,000 compounds, about 5,700 (36%) were called active. Not shown: some 24% with an inconclusive outcome. This is one part of the list. A number with no mark means an inactive call. Calls come from the whole dose curve; as a rule, active = well fitted curve in the direction sought with a large enough effect; inconclusive = small, poorly fitted or top-dose-only effect, or effect the other way; inactive = no such curve, though single readings can be large or run the other way.
% is set by controls: 0 for no effect and ±100 for the full control effect.

Sequence of Cytochrome P450 1A2 (Homo sapiens) (P05177 whole entry, looked up): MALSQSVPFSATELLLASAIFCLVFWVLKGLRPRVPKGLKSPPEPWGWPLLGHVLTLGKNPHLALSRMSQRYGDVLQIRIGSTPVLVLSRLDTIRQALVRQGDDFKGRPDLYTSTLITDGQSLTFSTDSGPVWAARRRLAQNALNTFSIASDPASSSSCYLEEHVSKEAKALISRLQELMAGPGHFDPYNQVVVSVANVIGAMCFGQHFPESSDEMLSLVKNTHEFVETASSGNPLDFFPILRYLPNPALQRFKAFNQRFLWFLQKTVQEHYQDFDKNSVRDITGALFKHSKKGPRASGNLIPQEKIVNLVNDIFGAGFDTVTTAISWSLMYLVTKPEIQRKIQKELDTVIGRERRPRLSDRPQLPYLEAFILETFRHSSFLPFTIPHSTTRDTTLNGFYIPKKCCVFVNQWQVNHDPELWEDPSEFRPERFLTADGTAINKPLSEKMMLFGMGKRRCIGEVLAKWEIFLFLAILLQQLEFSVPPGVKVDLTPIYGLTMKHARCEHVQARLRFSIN

The assay has as its target Cytochrome P450 1A2 (Homo sapiens) (UniProt P05177). The assay is described as follows: Cytochrome panel assay with activity outcomes. To be noted: recombinant CYP, pro-luciferin dealkylation, luminescence, p450-cyp1a2; series mostly up to 57.1 µM; activity, negative = inhibition: at the top concentration.
In the case of `C=CC(=O)NC(C)(C)Cc1ccccc1`, the “activity, negative = inhibition” value was -14.6%. Turning to `CC(=O)Nc1ccc(OC[C@@H](O)CNC(C)C)cc1`, the activity, negative = inhibition is 6.78% [at 25.6 µM].

In the case of `Cc1ccccc1-n1cnc2cc(NCc3cccs3)ccc21`, the AC50 was 5620 nM (active). For `C[C@@H]1C[C@H]2[C@H]3C[C@@H](F)C4=CC(=O)C=C[C@]4(C)[C@@]3(Cl)[C@@H](O)C[C@@]2(C)[C@@H]1C(=O)COC(=O)C(C)(C)C`, the activity, negative = inhibition is -13.4% [at 25.6 µM].

`CC[C@@H]1OC(=O)[C@H](C)[C@H](O[C@@H]2C[C@](C)(OC)[C@H](O)[C@H](C)O2)[C@H](C)[C@H](O[C@@H]2O[C@@H](C)C[C@@H](N(C)C)[C@@H]2O)[C@](C)(O)C[C@H](C)C(=O)[C@H](C)[C@H](O)[C@]1(C)O`: the activity, negative = inhibition is -3.13% [at 25.6 µM]. Turning to `COC(=O)[C@@]1(Cc2ccccc2)[C@H]2c3cc(C(=O)N(C)C)n(Cc4ccsc4Br)c3C[C@H]2CN1C(=O)c1ccccc1`, the “activity, negative = inhibition” value was -17.5%. For the compound `Nc1ccc2[nH]cc(CCC(=O)O)c2c1`, the activity, negative = inhibition was -8.18% [at 11.4 µM]. For the compound `CC(C)CC(=O)N1CCC(O)(CS(=O)(=O)Cc2ccc(Cl)cc2)CC1`, the “activity, negative = inhibition” value was 11%. Same read-out and setting: for `O=C(/C=C/c1ccccc1Cl)NCCN1CCOCC1` the value was -27.1%. Consider `Cc1nc2c(ccc3nc(NC(=O)c4ccc5c(c4)OCCO5)sc32)s1`, for which the AC50 was 3160 nM (active). On the same count and under the same terms, for `CS(=O)(=O)Nc1cccc(-c2nc(Nc3ccccc3)c3ccccc3n2)c1` the value was 794 nM (active). As for `Cc1ccccc1C(=O)NC(C)c1ccc2c(c1)CCCC2` (stereo not given), the AC50 is 11200 nM (active). `CCCCCCC/C=C\CCCCCCCCC(=O)O`: the AC50 was 31600 nM (active).

Consider `CC(=O)NCCNc1ncnc2ccc(-c3ccccc3C)cc12`, for which the AC50 is 631 nM (active). Regarding `CCCCNC(=S)NNC(=O)c1sccc1C`, the AC50 was 14100 nM (active). On to `CCNc1ncc2nc(-c3ccc(Cl)cc3)c(=O)n(C)c2n1`, for which the concentration at half-maximal activity (AC50) was 398 nM (active). `CCOc1c2ccc(C(=O)NC3CCCc4ccccc43)cc2nn1C` (stereo not given): the AC50 was 10000 nM (active). `Cc1ccc(CC(=O)N2CC(C)OC(C)C2)cc1` (stereo not given): the “activity, negative = inhibition” value was 9.16%. Regarding `CCN(CC)S(=O)(=O)c1cccc(C(=O)N[C@H](C(=O)OCC(=O)NC(=O)NC)C(C)C)c1`, the “activity, negative = inhibition” value is 0.134%. For `Cc1cccc(NC(=O)Cn2c(=O)n3nc(CCn4nc(C)cc4C)nc3c3ccccc32)c1`, the “activity, negative = inhibition” value is -14.4%. Regarding `CC(Cc1ccccc1)NC(=O)CSc1nc2nc3c(cc2c(=O)n1-c1ccccc1)COC(C)(C)C3` (stereo not given), the “activity, negative = inhibition” value is -3.43%. On to `O=C(Nc1ccc(Cl)cc1)NC1CCCCC1`, for which the “activity, negative = inhibition” value was -20.7%. On to `COc1ccccc1CCn1c(=O)c(-c2cc(F)cc(F)c2)nc2cncnc21`, for which the AC50 is 1580 nM (active). On the same count and under the same terms, to `COc1ccccc1CCn1c(=O)c(-c2cccc(F)c2)nc2cncnc21` belongs 1580 nM (active). On to `CCN(CC)C(=O)COc1ccc(S(=O)(=O)N2CCOCC2)cc1`, for which the “activity, negative = inhibition” value is 2.65%. Same read-out and setting: for `CCOc1cc(NC(=O)c2ccccc2[N+](=O)[O-])c(OCC)cc1NC(=O)CC(C)C` the value was -11.8%; for `CC(=O)c1c(O)cc(=O)n(-c2ccccc2)c1-c1ccc(C)cc1`, 3.8%. The same measure, in the same setting: to `C/C(O)=C\c1nc2ccccc2oc1=O` belongs -19.9%. For the compound `COc1ccc(CC(=O)N2CCN(c3ccc(C4=NNC(=O)CC4C)cc3)CC2)cc1` (stereo not given), the “activity, negative = inhibition” value was 3.77%. As to `O=C1[C@H]2[C@H]3[C@H](O)[C@H](O)C/C(=N/OC[C@@H](O)COCc4ccco4)[C@H]3CC[C@@H]2C(=O)N1Cc1ccc2c(c1)OCO2`, the “activity, negative = inhibition” value was 6.71% [at 11.4 µM]. As for `C=CC[C@@H]1C=C[C@H](O/N=C(\C)CCN2CCCCc3nc(C)c(C)cc32)[C@H](CO)O1`, the activity, negative = inhibition is -6.73% [at 11.4 µM]. Take `COc1ccccc1C(=O)N1CCN(c2ccccn2)CC1`: the “activity, negative = inhibition” value is -22.5%. For `Clc1ccccc1-c1nc(NCc2cccs2)c2ccccc2n1`, the AC50 is 1000 nM (active). On the same count and under the same terms, to `O=C(Nc1ccc2c(c1)Cc1ccccc1-2)[C@@H]1[C@H](C(=O)O)[C@]2(Cl)C(Cl)=C(Cl)[C@@]1(Cl)C2(Cl)Cl` belongs 3160 nM (active). With `COn1c(SCc2ccc(C)cc2C)nc2ccccc2c1=O`, the AC50 is 8910 nM (active). `Cc1ccc(NC(=O)c2sccc2SCc2cccc(C(F)(F)F)c2)cc1`: the AC50 is 2820 nM (active). On the same count and under the same terms, to `CN(C)c1nc(-c2cccc(NS(C)(=O)=O)c2)nc2ccccc12` belongs 501 nM (active). On the same count and under the same terms, for `CS(=O)(=O)Nc1cccc(-c2nc(N3CCOCC3)c3ccccc3n2)c1` the value was 5010 nM (active). Turning to `O=C(Nc1cnc2ccccc2c1)c1cccc(-n2cnnn2)c1`, the AC50 is 12600 nM (active). Turning to `C[C@@]1(C(NC(=O)c2cccs2)c2ccc(-c3ccccc3)cc2)C[C@H]1C1CCCCC1` (stereo not given in full), the “activity, negative = inhibition” value was -11%. As to `Cc1ccc(/C=N\Nc2nc3ccc(Cl)cc3[nH]2)o1`, the AC50 is 2000 nM (active). The same measure, in the same setting: to `Cc1noc(C)c1-c1nccc(-n2ccnc2)n1` belongs 200 nM (active). Take `O=C(O)NCc1ccccc1` (tested in a mixture with another compound): the AC50 is 3160 nM (active). Turning to `CCCOc1ccc(/C=C/C(=O)Nc2ccc([N+](=O)[O-])cc2C)cc1OC`, the “activity, negative = inhibition” value was -5.77%. As to `CCn1c2ccccc2c2cc(N=C3SC(CC(=O)Nc4ccccc4OC)C(=O)N3C)ccc21` (stereo not given), the “activity, negative = inhibition” value was -20.4%. In the case of `O=C(c1cccc(F)c1)N1CCC2(CC1)CN(c1ccc(-c3ccccc3)cc1)C2`, the AC50 result was “inactive”. Consider `CS(=O)(=O)N1CCC2(CCN(C(=O)Nc3cccc(C#N)c3)CC2)CC1`, for which the “activity, negative = inhibition” value is 3.5%.

Regarding `O=C(Nc1cccc(F)c1)N1CCCC2(CCNCC2)C1`, the “activity, negative = inhibition” value is -9.33%. For the compound `CCCCc1nc(SCC(=O)Nc2ncccn2)n[nH]1`, the “activity, negative = inhibition” value was -22.5%. The same measure, in the same setting: for `CCCCn1nc2cc(C(=O)NCc3ccc(C(F)(F)F)cc3C(F)(F)F)ccc2c1OCC` the value was -4.35%. For `COc1ccccc1-c1ccc2ncnc(NCc3cccnc3)c2c1`, the AC50 was 794 nM (active). Consider `CN(Cc1ccco1)c1ncncc1-c1ccc2c(c1)OCO2`, for which the AC50 was 200 nM (active).

For `Cc1ccc(NC(=O)CN2CCC(NC(=O)Cc3ccccc3)CC2)cc1C`, the “activity, negative = inhibition” value is -9.71%. `CCNc1ncc2nc(-c3ccccc3)c(=O)n(C)c2n1`: the AC50 was 398 nM (active).

With `O=C(NCc1ccco1)c1nc2c(nnn2Cc2cccc(Cl)c2)c(=O)[nH]1`, the “activity, negative = inhibition” value was -10.5%.

Consider `O=C(CN(Cc1ccccc1Cl)C(=O)c1ccc(CN2CCOCC2)o1)NCC1CCCO1` (stereo not given), for which the “activity, negative = inhibition” value was 0.687%. Same read-out and setting: to `Cc1cccc(NC2(C(F)(F)F)N=C(c3ccccc3)NC2=O)n1` (stereo not given) belongs -7.41%. Turning to `CC(C)(C)CNCCO`, the activity, negative = inhibition is 6.23% [at 2.29 µM]. On the same count and under the same terms, for `Nc1ccc(N=Nc2ccc(-c3ccc(O)cc3)cc2)c2ccc(S(=O)(=O)O)cc12` the value was -17.8% [at 2.29 µM]; for `COC(=O)C/C=C\[C@@H](C)[C@@H](/C=N\OC[C@@H](C)[C@H](OCc1ccccc1)C(C)C)OC`, -0.613% [at 11.4 µM]; for `C=CCCCCCCCCC(=O)Nc1c[nH]c(=O)[nH]c1=O`, -29.9%.

Regarding `CC(=O)OC[C@@H]1O[C@H](C/C=N\O[C@@H](C)CN2CCCc3nc(C)c(C)cc32)C=C[C@@H]1OC(C)=O`, the “activity, negative = inhibition” value is -4.85% [at 11.4 µM]. On the same count and under the same terms, for `COc1ccccc1CNC(=O)CCCn1c(=O)c2ccccc2n(CC(=O)NC2CCCC2)c1=O` the value was 0.328%.

On to `N#CCCn1nnc2ccccc21`, for which the “activity, negative = inhibition” value was -20.3%.

As to `O=C(O)CNc1ccc(C(=O)O)cc1`, the “activity, negative = inhibition” value is -15.1% [at 11.4 µM]. Turning to `Cc1cc(=O)oc(C)c1C(=O)N1CCCCC1`, the “activity, negative = inhibition” value is 2.37%. In the case of `CCCCCCN1C=CC(=C/C=C(\C#N)C(=O)OCC)C=C1`, the “activity, negative = inhibition” value was -22.3%. `CCOc1c2ccc(C(=O)NCc3ccc(OC(F)(F)F)cc3)cc2nn1C`: the concentration at half-maximal activity (AC50) was 2820 nM (active). Turning to `CC(C)CC(=O)Nc1sc2c(c1C#N)CC(C)(C)NC2(C)C`, the “activity, negative = inhibition” value was -26.2%. Take `O=c1ccc(NS(=O)(=O)c2ccccc2)cn1Cc1ccc(Cl)c(Cl)c1`: the “activity, negative = inhibition” value was -26.6%.

Consider `CCOc1c2ccc(C(=O)NCCCCc3ccccc3)cc2nn1C`, for which the AC50 was 2510 nM (active). Same read-out and setting: for `CCCn1nc2cc(C(=O)NCc3ccc(C)cc3)ccc2c1OC` the value was 14100 nM (active).

On to `Cc1nc(/N=C(\N)Nc2ccccc2)nc2ccccc12`, for which the AC50 is 5010 nM (active).

As to `CC(=O)c1cc(NC(=O)c2cccc(C(F)(F)F)c2)c(=O)oc1/C=C/N(C)C`, the “activity, negative = inhibition” value was 3.96%. `CCCn1nc2cc(C(=O)NCCCCc3ccccc3)ccc2c1OCC`: the “activity, negative = inhibition” value is -8.93%. The same measure, in the same setting: to `COCC(=O)N1CCC2(CCCN(Cc3cc(C(F)(F)F)cc(C(F)(F)F)c3)C2)CC1` belongs 3.63%.

Consider `O=C(c1sc2ccccc2c1Cl)N(Cc1ccccc1)C1CCS(=O)(=O)C1` (stereo not given), for which the “activity, negative = inhibition” value is -12.4%. For `COc1ccc(NC(=O)c2cc(-c3ccccc3Cl)no2)cc1`, the AC50 was 2240 nM (active). `COc1cccc(-c2nccc(NCc3cccs3)n2)c1`: the AC50 was 200 nM (active). As for `Cc1onc(-c2ccccc2)c1C(=O)NC(CC(=O)O)c1ccc(OC(C)C)cc1` (stereo not given), the “activity, negative = inhibition” value is -19.1%.

As for `O=C(Nc1ccc(Cl)c(Cl)c1)N1CCC(N2CCCCC2)CC1`, the “activity, negative = inhibition” value was -19.8%. Take `O=C(Cn1cnc([N+](=O)[O-])n1)N/N=C/c1ccccc1O`: the AC50 is 4470 nM (active). Regarding `CC(=NCCN1CCN(C(=S)Nc2ccccc2)CC1)C1=C(O)CC(C)(C)CC1=O`, the “activity, negative = inhibition” value was -2.56%. In the case of `Cc1cccc(-c2c3c(=O)n(C)c(=O)n(C)c3cn2C2CCCCC2)c1`, the “activity, negative = inhibition” value was -28.2%. Turning to `Cc1ccc(CSc2nnc3c(n2)OC2(Nc4ccccc4-3)C(=O)Nc3ccc(F)cc32)cc1` (stereo not given), the AC50 is 14100 nM (active).

For the compound `C[C@H](O/N=C1/[C@H]2O[C@@H]2[C@@H](O)[C@H]2[C@H]1CCn1c(=O)n(-c3ccccc3)c(=O)n12)c1cn([C@H](CO)Cc2ccccc2)nn1`, the activity, negative = inhibition is -6.4% [at 11.4 µM] and 3.91% [at 11.4 µM].

In the case of `Cc1ccccc1-n1nc2c(c1NC(=O)c1c(-c3ccccc3Cl)noc1C)CSC2`, the “activity, negative = inhibition” value is 1.48%.

Take `Cc1nn(C)c(Cl)c1NC(=O)OCc1ccc(Cl)cc1Cl`: the AC50 was 5010 nM (active). `N#Cc1cccc(NC(=O)N2CCC3(CC2)CCN(C(=O)c2ccco2)CC3)c1`: the “activity, negative = inhibition” value is -19.1%. `Cn1c(N)c(C(=O)CSc2ccc3c(c2)OCCO3)c(=O)n(C)c1=O`: the AC50 is 15800 nM (active).

(Values after PubChem BioAssay AID1851 (National Center for Advancing Translational Sciences (NCATS), 2009).)
